# Results: publication PMC4336329 (PLoS ONE, 2015)
# Hit rate of the full screen: of about 310,000 compounds, about 2,200 (0.71%) showed an effect of 50% or more. The effect is printed as a negative number. The list comes from a sample in which strong results are over-represented; it also holds similar structures and randomly drawn compounds.
# Biological target: human ether-à-go-go-related gene (hERG) potassium channel (human, UniProt Q12809)
# Test: primary screen, population patch clamp on CHO cells stably expressing hERG; higher = less effect of the substance
# Chain of human ether-à-go-go-related gene (hERG) potassium channel (Q12809 whole entry, looked up): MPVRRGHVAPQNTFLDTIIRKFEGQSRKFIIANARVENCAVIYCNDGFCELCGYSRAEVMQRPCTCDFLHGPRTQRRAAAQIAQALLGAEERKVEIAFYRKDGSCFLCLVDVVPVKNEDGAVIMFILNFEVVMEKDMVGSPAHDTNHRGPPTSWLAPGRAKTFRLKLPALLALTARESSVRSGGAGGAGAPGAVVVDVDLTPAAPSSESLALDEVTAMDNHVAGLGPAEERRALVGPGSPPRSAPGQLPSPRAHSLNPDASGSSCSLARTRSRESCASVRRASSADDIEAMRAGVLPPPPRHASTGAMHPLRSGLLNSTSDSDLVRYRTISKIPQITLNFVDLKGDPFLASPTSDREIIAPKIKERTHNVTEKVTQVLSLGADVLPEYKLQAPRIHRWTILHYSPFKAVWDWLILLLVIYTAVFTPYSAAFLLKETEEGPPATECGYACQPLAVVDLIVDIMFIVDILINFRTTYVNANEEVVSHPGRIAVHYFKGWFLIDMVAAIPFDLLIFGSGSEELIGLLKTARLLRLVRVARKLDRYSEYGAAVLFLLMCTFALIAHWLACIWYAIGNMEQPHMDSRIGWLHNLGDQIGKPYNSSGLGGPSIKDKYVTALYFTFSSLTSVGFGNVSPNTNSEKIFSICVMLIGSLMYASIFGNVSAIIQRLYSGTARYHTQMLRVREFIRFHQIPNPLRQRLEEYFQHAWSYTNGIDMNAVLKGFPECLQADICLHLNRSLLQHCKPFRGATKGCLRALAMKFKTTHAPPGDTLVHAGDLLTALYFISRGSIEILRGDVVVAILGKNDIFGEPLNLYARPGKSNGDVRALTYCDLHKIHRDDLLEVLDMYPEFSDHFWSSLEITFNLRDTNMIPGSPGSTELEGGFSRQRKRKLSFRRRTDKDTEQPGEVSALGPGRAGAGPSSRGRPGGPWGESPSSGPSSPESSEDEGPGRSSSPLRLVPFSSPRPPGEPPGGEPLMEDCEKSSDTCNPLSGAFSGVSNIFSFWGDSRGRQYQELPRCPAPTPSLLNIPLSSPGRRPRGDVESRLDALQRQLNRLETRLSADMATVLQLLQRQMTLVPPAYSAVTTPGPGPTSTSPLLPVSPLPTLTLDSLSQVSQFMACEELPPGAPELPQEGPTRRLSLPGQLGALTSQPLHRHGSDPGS
row,SMILES,"hERG current change (%, negative = inhibition) at 1uM [%]"
1,O=C(CN1CCN(C(=O)c2ccco2)CC1)Nc1cc(Cl)ccc1Cl,-8.91
2,S=C(N/N=C/c1cccc2ccccc12)Nc1cccc(Cl)c1,11.3
3,CCOC(=O)CN(C(=O)c1snc(C(N)=O)c1N)C(C(=O)NCCC(C)C)c1ccc(F)cc1 (stereo not shown),7.34
4,Cc1cc(C(=O)NC2CCCCCCC2)ccc1[N+](=O)[O-],13.3
5,COc1ccc(C(=O)NCC(=O)OC2CCCCC2=O)cc1 (stereo not shown),-0.0213
6,CC(=O)/C(=C\N(C)C)Sc1ccc(C)cc1,27.2
7,c1ccc(C(c2nnnn2C2CCCCC2)N2CCc3ccccc3C2)nc1 (stereo not shown),7.86
8,O=C(CN1CCCCC1)Nc1ccccc1Cl,13.9
9,Cc1ccccc1CN(C)CC(=O)Nc1ccccc1-c1ccccc1,-9.53
10,COc1ccccc1/C=C/CN1CCCC(CO)(CCc2ccccc2)C1 (stereo not shown),-31.4
11,COc1ccc(NC(=O)c2cc([N+](=O)[O-])ccc2NC(=O)CNC2CCCCC2C)c(OC)c1 (stereo not shown),-78.8
12,COc1ccc(S(=O)(=O)N2CCC(Nc3ccccc3Cl)CC2)cc1,28.1
13,O=[N+]([O-])c1ccc(NC(=S)N/C(=N/CS(=O)(=O)c2ccccc2)c2ccccc2)cc1,11
14,Cn1cccc1/C=N/N1CCN(c2ccccc2)CC1,18.1
15,CN(CCc1ccccc1)C1CCCN(S(=O)(=O)c2cccc(F)c2)C1 (stereo not shown),-2.76
16,O=C(NC1(C(F)(F)F)NC(=O)N(Cc2cccnc2)C1=O)c1ccncc1 (stereo not shown),18.1
17,COc1cccc(C2CCCN2Cc2nc(CC3CC3)no2)c1 (stereo not shown),14.5
18,COc1cccc(OC)c1OCCCCN1CCCC1,4.67
19,COc1cc(/C=N/N2CCN(Cc3ccc(Cl)cc3)CC2)cc(Br)c1O,9.38
20,Cl.O=C(CCN1CCOCC1)Nc1ccc(Cl)cc1,8.71
21,O=Cc1c(NCc2ccccc2)c2ccccc2[nH]c1=O,12.6
22,O=C(c1cccs1)N1CCCC(N2CCN(c3ccc(F)cc3)CC2)C1 (stereo not shown),-52.1

row,SMILES,"hERG current change (%, negative = inhibition) at 1uM [%]"
1,COc1ccc(SC[C@H](Cc2ccccc2)N2CCN(CCc3ccccc3)CCC2=O)cc1,-43.2
2,COc1ccc(/C=C/CN2CCC(n3nccc3NC(=O)C3CC3)CC2)cc1,-59.6
3,CN(Cc1cnn(C)c1)C(=O)c1ccc(OC2CCN(CCc3ccccc3)CC2)cc1,-8.79
4,O=C(CCCOc1ccc(Cl)cc1)NC1CCCCC1,12.5
5,CCn1c(=O)c(C(=O)CN(C)Cc2ccc(F)cc2)c(N)n(Cc2ccccc2)c1=O,-33.6
6,Cc1cccc(NC(=O)CN2CCN(C(=O)c3cccc(-n4cnnn4)c3)CC2)c1C,-11.9
7,Cc1cc(C(=O)OCC(=O)N2C(C)CCCC2C)c(C)o1 (stereo not shown),9.75
8,Cc1ccccc1OCCC(=O)Nc1ccc(S(=O)(=O)N(C)C2CCN(C)CC2)cc1,20.4
9,CCOC(=O)C1CCN(S(=O)(=O)c2ccc3oc(=O)ccc3c2)CC1,-78.2
10,NS(=O)(=O)c1ccc(CCNc2nc(CN3CCOCC3)nc3sc4c(c23)CCC4)cc1,3.28
11,CCSc1nc2sc3c(c2c(=O)[nH]1)CC(C)(CC)OC3 (stereo not shown),18.7
12,Cc1nc2sc(C(c3cccs3)N3CCN(c4ccccc4)CC3)c(O)n2n1 (stereo not shown),5.92
13,COc1cccc(CN2CCN(Cc3[nH]c4ccccc4c3C)CC2CCO)c1 (stereo not shown),-11.2
14,CCOC(=O)CC1C(=O)NCCN1c1nc2c(C)cccn2c(=O)c1/C=C1\SC(=S)N(C(C)CC)C1=O (stereo not shown),9.18
15,O=C1NC(=S)N(c2ccccc2)C(=O)/C1=C/c1ccco1,5.88
16,Cc1nc2scc(-c3ccco3)c2c(=O)n1/N=C/N(C)C,5.8
17,COc1cccc(-c2noc(CCC(=O)NC3CCCCC3)n2)c1,0.894
18,O=C(CN(C(=O)CNC(=O)c1cccs1)c1ccc2c(c1)OCCO2)NC1CCCC1,-3.99
19,CCC(=O)Nc1nnc(S(=O)(=O)N(CC)c2ccc(OC)cc2)s1,23.9
20,COc1ccc(NC(=O)CSc2nc3ccccc3c(=O)n2CCCO)cn1,-26.1
21,COc1ccc(C(=O)NC2CC2)cc1OC1CCN(Cc2ccc(F)cc2)CC1,-81.9
22,O=[N+]([O-])c1ccccc1S(=O)(=O)N(CC(O)CN1CCCCC1)c1ccccc1 (stereo not shown),2.79

row,SMILES,"hERG current change (%, negative = inhibition) at 1uM [%]"
1,CCCCN(C(=O)Nc1ccc(Cl)cc1)C1CCN(C(C)=O)CC1,-19.1
2,O=C(c1cc2cc(F)ccc2[nH]1)N(Cc1cccnc1)CC1CCCN(C2CCCCC2)C1 (stereo not shown),-81
3,O=[N+]([O-])c1ccc(NC2CCN(Cc3ccccc3)CC2)c([N+](=O)[O-])c1,-60
4,Cc1cccn2c(=O)c3cc(S(=O)(=O)c4ccccc4)c(=N)n(Cc4ccco4)c3nc12,5.3
5,Cc1ccccc1C(=O)Nc1c(C(=O)N(CCN(C)C)Cc2ccco2)oc2ccccc12,-81.1
6,Cc1ccc(CN2CCN(CCCc3ccccc3)CC2CCO)cc1 (stereo not shown),-68.7
7,CCN1CCN(c2nc(-c3ccccc3Cl)nc3ccccc23)CC1.Cl,-39.1
8,COc1cccc(C(=O)NCCCNC(=O)c2cccc(OC)c2)c1,12.4
9,CCCCN(C)Cc1c(C)[nH]c2c(ccc3ccccc32)c1=O,-56.1
10,CC(C)CC(=O)Nc1cc2nn(-c3ccccc3)nc2cc1Cl,-0.947
11,Clc1ccc(-c2nnc(NC3=NCCCCC3)o2)cc1,10
12,Cc1ccc(C(=O)N/C(=C\c2cccs2)C(=O)NCCCn2ccnc2)cc1C,-32.3
13,Cc1ccc(CNC(=O)CSc2nc3ccccc3c(=O)n2CCCO)cc1,-51.3
14,Cc1[nH]n(-c2ccc([N+](=O)[O-])cc2)c(=O)c1C=NCCN1CCN(C(=O)c2ccc(Br)cc2)CC1,-77.4
15,CCC1CCCN1Cn1cnc2c([nH]c3ccc(C)cc32)c1=O (stereo not shown),-54.9
16,Cc1ccc(/C=C2/C(=O)NC(=O)N(C)C2=O)cc1,7.48
17,COc1ccc(S(=O)(=O)NCCC(C)C)cc1C,4.62
18,N#Cc1ccccc1OCC(=O)OCC(=O)c1c[nH]c2ccccc12,7.92
19,Cc1cc(=O)n2nc(N3CCCC3C(=O)Nc3cccc(Cl)c3C)sc2n1 (stereo not shown),12.5
20,CCOC(=O)c1c(C2CC2)csc1NC(=O)CSCc1c(C)noc1C,11.4
21,Cc1ccc(C)c(N2CCN(C(=O)C3CCCN(S(=O)(=O)c4c(C)[nH]c(=O)[nH]c4=O)C3)CC2)c1 (stereo not shown),9.86
22,COCCCNC(=O)C(=O)Nc1cc2c3c(c1)CCN3C(=O)CC2,21.5

row,SMILES,"hERG current change (%, negative = inhibition) at 1uM [%]"
1,C/C(N)=C(/C#N)C(=O)CSc1nc2ccc(C)cc2[nH]1,11
2,Cc1oc(-c2ccc(Cl)cc2)nc1CN1CCC(C(=O)N2CCN(Cc3ccccc3)CC2)CC1,-48.1
3,COc1ccc(-c2nnn(Cc3nc(N)nc(N4CCOCC4)n3)n2)cc1OC,3.65
4,O=C(CSc1ccc2nnc(-c3ccccn3)n2n1)Nc1ccc2c(c1)OCCO2,-2.96
5,COc1cccc(CC2(CO)CCCN(Cc3cc(F)ccc3-n3cccn3)C2)c1 (stereo not shown),-85.1
6,O=S(=O)(c1ccccc1)N(CC(O)CN1CCOCC1)c1ccccc1 (stereo not shown),9.04
7,OCCNC(=S)NCCc1ccccc1,9.19
8,CCC(C)N(C)Cc1cccc(C2(O)CCN(S(=O)(=O)c3ccc(F)cc3)CC2)c1 (stereo not shown),-30.8
9,O=C(CN1CCN(S(=O)(=O)c2ccc(Br)cc2)CC1)N/N=C/c1ccncc1,-51.8
10,CN(C)CCCN(C(=O)C1COc2ccccc2O1)c1nc2ccc(F)cc2s1.Cl (stereo not shown),-64.9
11,O=C(c1cccs1)N(CC1CCCO1)c1nc(-c2ccccc2)cs1 (stereo not shown),11.8
12,O=C(NC1CCCN(c2ccc(C(F)(F)F)cn2)C1)c1ccnc(Cl)c1 (stereo not shown),-9.21
13,Cc1ccc(C(=O)N[C@@H](C)CN2C3=NC[C@H](C(C)C)N3C[C@H]2Cc2ccc(O)cc2)cc1Br,-34.3
14,CCN1C(=O)C2(C(C(=O)c3ccc(C)o3)=C(O)C(=O)N2CCCN(C)C)c2ccccc21 (stereo not shown),14
15,O=CNc1ccc(OP(=O)(Oc2ccccc2)Oc2ccccc2)cc1,1.71
16,CC(C)(C)N(CC#CCC(O)(c1ccccc1)C1CCCC1)CCO (stereo not shown),15.6
17,COc1ccc(OCCCC(=O)Nc2nc(C)c(C(C)=O)s2)cc1,10.2
18,O=C(NCCCN1CCCC1)Nc1ccccc1[N+](=O)[O-],14.8
19,Fc1ccc(N2CCN(Cc3cn[nH]c3-c3ccccc3)CC2)cc1,-27
20,O=C(CN1C(=O)NC2(CCCCC2)C1=O)NCCC1=CCCCC1,14.5
21,COc1ccc(-c2nc(C#N)c(NCCc3ccccc3)o2)cc1OC,10.5
22,CCCCNC(=S)Nc1ccc2nc3n(c(=O)c2c1)CCCCC3,-24.7
